SMILES strings stand for the structures.

Assay [1] has as its target T1, Aspartate--tRNA(Asp/Asn) ligase (Mycobacterium tuberculosis (strain ATCC 25618 / H37Rv)) (UniProt P9WFW3). Also: in the data most compounds retested in dose-response had high values.
T1 sequence (whole entry): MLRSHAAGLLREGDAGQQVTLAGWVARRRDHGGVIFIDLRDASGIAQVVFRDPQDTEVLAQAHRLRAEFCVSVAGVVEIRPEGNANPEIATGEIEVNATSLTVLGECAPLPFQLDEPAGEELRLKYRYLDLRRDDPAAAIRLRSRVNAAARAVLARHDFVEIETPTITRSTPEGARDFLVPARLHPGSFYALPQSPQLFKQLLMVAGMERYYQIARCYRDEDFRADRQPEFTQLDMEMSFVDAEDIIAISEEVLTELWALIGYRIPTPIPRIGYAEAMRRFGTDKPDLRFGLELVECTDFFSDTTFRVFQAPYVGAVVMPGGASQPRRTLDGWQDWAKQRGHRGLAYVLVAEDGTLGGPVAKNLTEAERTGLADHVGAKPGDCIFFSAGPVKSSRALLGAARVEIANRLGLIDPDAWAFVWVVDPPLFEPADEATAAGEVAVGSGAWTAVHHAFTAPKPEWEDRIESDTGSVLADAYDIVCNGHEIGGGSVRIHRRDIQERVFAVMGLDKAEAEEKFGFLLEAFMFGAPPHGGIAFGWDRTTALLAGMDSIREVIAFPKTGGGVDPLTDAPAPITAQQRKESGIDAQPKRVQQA
Briefly: Assay for Asp RNA synthetase-1 from Mycobacterium tuberculosis. The assay is classed as functional. Also noted: scale not given: direction of the effect not stated beside the values. Particulars: 30 µM.

Assay [2] concerns the target Shiga toxin 2 (Escherichia coli O157:H7) (UniProt P09385+P09386). The experiment in a line: E. coli 0.157:H7 Shiga Toxin SOP - stx2 screening assay. The following applies: 30 µM. More on the design: scale not given: direction of the effect not stated beside the values. Format: functional.

As for `CN(CC(N)=O)S(=O)(=O)c1ccc(F)cc1Cl`, the results for the Percent Effect in assay [1] and in assay [2] were -2.44% and -10.3%, respectively.
As to `CC(C)C1CN(c2ncc(F)cn2)CCC(=O)N1Cc1ccc(F)cc1` (stereo not drawn), the Percent Effect is 1.56% in assay [1] and -4.93% in assay [2].
On to `Cc1ccc(N2CCN(C(=O)COc3nccc(C)n3)CC2)nn1`, for which the Percent Effect in assay [1] is -6.35%; in assay [2], -50.4%.
For `CC(=O)N1CC(Cc2nccc3ccn(C)c23)C1`, the Percent Effect in assay [1] is 1.31%; in assay [2] it was -32.1%.
For the molecule `O=C(Cc1ccsc1)N1CCCC(c2n[nH]c3nccnc23)C1` (stereo not drawn), the values for the Percent Effect in assay [1] and in assay [2] were -5.85% and 6.36%, respectively.
Take `NS(=O)(=O)Cc1ccc(CNC(=O)NCC2CCOC2)cc1` (stereo not drawn): the Percent Effect is -4.55% in assay [1] and 26.9% in assay [2].
In the same order, the values of `CC[C@@H](CO)NC(=O)c1coc(COc2ccc(OC)cc2)n1` are 6.33% and -5.46%.
As to `Cc1cccc(CN2C[C@@H]3COC[C@]3(COc3ccc(C#N)cn3)C2)n1`, the Percent Effect in assay [1] is -4.33%; in assay [2] it was -13.9%.
As to `Cc1ccn(-c2ccccc2NCc2ncc[nH]2)n1`, the Percent Effect was -0.604% in assay [1] and -13.8% in assay [2].
In the case of `COc1ccc(C(CNC(=O)Nc2cn[nH]c2)N2CCOCC2)cc1` (stereo not drawn), the Percent Effect in assay [1] is 1.21%; in assay [2], 23.8%.
Take `C[C@@H]1C(=O)NC[C@H]2CN(CCc3ccccc3)C[C@H]21`: the results for the Percent Effect in assay [1] and in assay [2] were 4.21% and -4.99%, respectively.
In the case of `Cc1cnc(CN(C)C2CCN(CC(=O)Nc3c(C)n[nH]c3C)C2)o1` (stereo not drawn), the Percent Effect in assay [1] is -2.74%; in assay [2] it was -14.3%.
For `Cc1nc(CN2CCCC(CCNS(C)(=O)=O)C2)c[nH]1` (stereo not drawn) the same measures were -4.89% and 13%.
In the case of `CCCc1noc(CN2CCCC2c2c(C)nn(C)c2OC)n1` (stereo not drawn), the Percent Effect is -5.33% in assay [1] and 4.3% in assay [2].
On to `CC(=O)N1CCO[C@@H]2CN(C(=O)c3cc(C)oc3C)CC[C@@H]2C1`, for which the Percent Effect in assay [1] is 4.81%; in assay [2] it was -5.49%.
Take `NC(=O)CCN1CCC(C(=O)c2cc(F)ccc2F)CC1`: the Percent Effect is 0.12% in assay [1] and -0.638% in assay [2].
`CCc1nc(C2CCCN2Cc2nc(CCOC)no2)no1` (stereo not drawn): the Percent Effect in assay [1] is 5.05%; in assay [2] it was -11.9%.
As for `CCn1cc2c(n1)CN(CC1CC1)CC2COCC1CC1` (stereo not drawn), the figures for the Percent Effect in assay [1] and in assay [2] were -2.72% and -2.1%, respectively.
In the case of `COc1ccc(C2OC(COc3ccccc3Br)=NN2C(C)=O)cc1` (stereo not drawn), the figures for the Percent Effect in assay [1] and in assay [2] were 0.568% and -36.2%, respectively.
Turning to `CN(C)C(=O)CN1CCCCC1c1nc(N)ncc1-c1cccc(F)c1` (stereo not drawn), the Percent Effect in assay [1] was -1.78%; in assay [2] it was -2.08%.
`Cc1cc(C[C@@H]2COC[C@@H]2NC(=O)CN2CCCC2)on1`: the figures for the Percent Effect in assay [1] and in assay [2] were 4.6% and -10.1%, respectively.
For `CN(C)C(=O)COC[C@]12COC[C@H]1CN(CC1CCC1)C2` the same measures were -8.17% and -9.5%.
For `CCC(CNC(=O)Nc1cnn(CC)c1)N1CCCC1` (stereo not drawn), the Percent Effect in assay [1] was -2.08%; in assay [2] it was 1.4%.
In the same order, the values of `CC(CNc1cncc(-n2cccn2)n1)N(C)c1ccccc1` (stereo not drawn) are 2.34% and 7.51%.
For `Cc1nc(C)n(CC2CCCN2Cc2nc(C3CC3)no2)n1` (stereo not drawn) the same measures were 0.278% and -16.4%.
In the same order, the values of `COc1ncccc1C(=O)N1CCn2c(COCC3CC3)cnc2C1C` (stereo not drawn) are -2.76% and 6.35%.
As for `Cc1cc(N2CCC(Cc3ccccc3)CC2)nc(-c2ccncc2)n1`, the figures for the Percent Effect in assay [1] and in assay [2] were -0.602% and -32.9%, respectively.
In the case of `CN1C(=O)C(C)(C)COc2cc(NS(=O)(=O)c3ccccc3)ccc21`, the Percent Effect in assay [1] was -5.61%; in assay [2], 8.93%.
Consider `CCOCCCC(=O)NCc1cn2cc(Br)ccc2n1`, for which the results for the Percent Effect in assay [1] and in assay [2] were 0.599% and -66%, respectively.
As for `CCc1nc(N)sc1C(=O)N1CCCC(CCc2ccccc2C)C1` (stereo not drawn), the Percent Effect is 6.53% in assay [1] and -7.07% in assay [2].
`COCCN1CCCC(O)(CN2CCN(c3ncccc3C)CC2)C1=O` (stereo not drawn): the Percent Effect is 5.57% in assay [1] and -7.55% in assay [2].
In the same order, the values of `CN(Cc1ccc2c(c1)OCCO2)C(=O)Cn1ccccc1=O` are -7.28% and -21.6%.
For `Cn1ncc2c1NC(=O)CC2c1ccc(Cl)cc1Cl` (stereo not drawn), the values for the Percent Effect in assay [1] and in assay [2] were 5.72% and -26.2%, respectively.
For the molecule `Cc1ccc(C2CSCCN2C(=O)c2ccc(C(N)=O)cc2)o1` (stereo not drawn), the Percent Effect was -1.11% in assay [1] and 8.19% in assay [2].
On to `CC(C)N1CCCC2(CCN(C(=O)CCCn3cncn3)C2)C1=O` (stereo not drawn), for which the Percent Effect in assay [1] was -0.717%; in assay [2], 11.1%.
As to `CCN(CC(=O)NC(C)C)S(=O)(=O)N1CCC(C)C1` (stereo not drawn), the Percent Effect in assay [1] is 2.41%; in assay [2] it was -3.8%.
With `O=C(C[C@@H]1COC[C@H]2CN(Cc3ccncc3)C[C@@H]12)N1CCOCC1`, the Percent Effect in assay [1] is -4.65%; in assay [2] it was -32%.
Regarding `O=C(N1CCOCC1)[C@@]12CCO[C@@H]1CCN(CC1CCCCC1)C2`, the Percent Effect in assay [1] was -2.47%; in assay [2] it was -36.5%.
With `COc1ccc(CN(Cc2cccnc2)CC2CCCO2)c(OC)c1` (stereo not drawn), the figures for the Percent Effect in assay [1] and in assay [2] were -3.99% and -13.4%, respectively.
In the case of `Cc1ccc(C(=O)NCC2(O)CCOCC2)cc1Br`, the Percent Effect was -1.3% in assay [1] and 8.46% in assay [2].
Consider `CNS(=O)(=O)c1cccc(CNc2cc(C(F)(F)F)ccn2)c1`, for which the Percent Effect is -2.24% in assay [1] and 27.2% in assay [2].
For the molecule `Nc1cc2c(nn1)CCN(C(=O)CC1CCCC1)C2`, the results for the Percent Effect in assay [1] and in assay [2] were -1.69% and 2.23%, respectively.
For `CN(C)c1cc(C(=O)N2CCN(S(C)(=O)=O)CC2)ccn1`, the figures for the Percent Effect in assay [1] and in assay [2] were -0.122% and -36.9%, respectively.
Turning to `Cc1cc(N2CCCN(C(=O)Cc3csc(C)n3)CC2)ccn1`, the figures for the Percent Effect in assay [1] and in assay [2] were 0.502% and 3.59%, respectively.
For `O=C(NC1CCCC1)N1CCCC(c2nccn2Cc2ccncc2)C1` (stereo not drawn), the Percent Effect in assay [1] is -4.62%; in assay [2] it was 12.8%.
As to `c1csc(-c2nc(CNC3CCc4ncnn4C3)co2)c1` (stereo not drawn), the Percent Effect was 1.3% in assay [1] and -1.44% in assay [2].
Turning to `CCc1nc(CC(=O)N2CCOCC2c2ncon2)cs1` (stereo not drawn), the values for the Percent Effect in assay [1] and in assay [2] were 1.11% and 11.7%, respectively.
As for `O=S1(=O)COCCN1Cc1ccc(Cl)c(F)c1`, the Percent Effect in assay [1] is 2.49%; in assay [2], -5.38%.
Turning to `O=S(=O)(Nc1cnn(C2CCOCC2)c1)c1ccc2c(c1)CCO2`, the Percent Effect in assay [1] was 0.452%; in assay [2], -15.1%.
For `CC(=O)N1CCCCC1c1nc(N)ncc1-c1ccccc1` (stereo not drawn) the same measures were 5.78% and 4.38%.
In the same order, the values of `CC(C(=O)NCc1cccc(N2CC=CC2)c1)n1cccn1` (stereo not drawn) are -1.41% and 27.1%.
On to `CN(Cc1ccco1)Cc1ccccc1CNC(=O)c1ccncc1`, for which the Percent Effect is -0.97% in assay [1] and 12.1% in assay [2].
For `CNC(=O)Nc1cc(-c2ccc(Br)cc2)nn1CCO`, the Percent Effect in assay [1] was -3.53%; in assay [2] it was 7.53%.
For `Cn1ncc2c(=O)[nH]c(CN3CCCC3c3cccs3)nc21` (stereo not drawn) the same measures were -0.799% and 3.97%.
As to `COc1cccn(CC(=O)N(C)Cc2ccoc2)c1=O`, the Percent Effect in assay [1] was -1.64%; in assay [2], 5.29%.
With `CCN(C)c1ncnc2c1CCN(Cc1ccc(OC)cc1)CC2`, the Percent Effect in assay [1] amounted to 7%; in assay [2], 4.46%.
For `CCS(=O)(=O)N1CCC2(CC1)CC(Oc1ccccn1)CO2` (stereo not drawn) the same measures were -0.51% and 0.988%.
Take `COc1cccc(CN2CCCC3(CCN(C(=O)[C@H]4CCCO4)C3)C2)c1` (stereo partly drawn): the results for the Percent Effect in assay [1] and in assay [2] were 2.84% and 5.38%, respectively.
Consider `Cc1ccc2c(ccn2CC(=O)NC[C@@H]2CCCN3CCCC[C@H]23)c1`, for which the Percent Effect in assay [1] was 2.12%; in assay [2] it was -7.12%.

The values above are taken from ChEMBL document CHEMBL3988442, “University of Dundee, Small-Polar-MMV Screening Library” (2021).
